In the library only some 3% were active in any assay of this set; here they are far more common.
SARS PLpro yeast-1: qHTS of Yeast-based Assay for SARS-CoV PLP; S. cerevisiae expressing SARS-CoV PLpro, growth rescue; Potency, µM (series often up to 32.9 µM), usual class: activators; actives 0.19% (n = 330,000); AID 485353, 2010; calls by dose curve; also: nearly all actives have a fitted effect of over 55% in size
Sm TGR block: qHTS Assay for the Inhibitors of Schistosoma Mansoni Peroxiredoxins; Schistosoma mansoni thioredoxin glutathione reductase (TGR), Q962Y6; purified TGR, DTNB reduction, TNB absorbance 405 nm; Potency, µM (series often up to 114 µM), usual class: inhibitors; actives 3% (n = 360,000); AID 485364, 2010; active = well fitted inhibition curve with a large enough effect; inconclusive = small, poorly fitted or top-dose-only effect; inactive = no such curve, though single readings can be large or run the other way; also: nearly all actives have a fitted effect of over 60% in size
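Kinetic colorimetric format: TGR-catalysed, NADPH-driven DTNB reduction monitored via TNB absorbance. Enzyme dispensed at 20 nM; compound exposure 15 min at room temperature before reaction start.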
SARS PLpro yeast-2: qHTS of Yeast-based Assay for SARS-CoV PLP: Hit Validation; shares compounds with SARS PLpro yeast-1; calls only; AID 652038, 2013; actives 19% (n = 1,000); yeast expressing SARS-CoV PLpro, growth phenotype rescue; call rule not given here
Hits are given with their value.

Screening COc1ccccc1Cc1nc2ccccc2nc1SCC(=O)NCc1ccc(F)cc1 returned Sm TGR block inactive.
For COc1ccc(CCNC(=O)CN2C(=O)COc3ccccc32)cc1OC the results were Sm TGR block inactive.
For Cc1ccc2c(CSc3nnc4ccccn34)cc(=O)oc2c1C the results were SARS PLpro yeast-1 3.55µM, Sm TGR block inactive and SARS PLpro yeast-2 inactive.
CCOc1cc(C(=O)N2CCc3c([nH]c4ccccc34)C2c2ccccc2)cc(OCC)c1OCC (centres undefined) was read as Sm TGR block inactive.
`Cc1ccc(Cl)cc1NC(=O)N1CCC2(CC1)Oc1ccccc1C(=O)N2Cc1ccccc1F` gave Sm TGR block inactive.
For COc1ccccc1N1CCN(C(=O)Cn2ncc3c(=O)oc4ccccc4c32)CC1 the results were Sm TGR block inactive.
`CCc1cccc(NS(=O)(=O)c2cc(-c3cnc(C)o3)ccc2OC)c1` gave Sm TGR block inactive.
`COc1ccc(C(=O)CC2(O)C(=O)N(Cc3ccccc3)c3ccc(Br)cc32)cc1` (centres undefined) gave Sm TGR block inactive.
CC(=O)Nc1ccc(NC(=O)Cc2sc(C)nc2-c2ccc(C)cc2)cc1 was read as SARS PLpro yeast-1 inconclusive, Sm TGR block inactive and SARS PLpro yeast-2 inactive.
`CCc1nc2cccnc2n1-c1ccc(CC(=O)Nc2cccc(C)c2C)cc1` gave Sm TGR block inactive.
Screening c1ccc2c(CCNCc3ccc4c(c3)OCO4)c[nH]c2c1 returned SARS PLpro yeast-1 inconclusive, Sm TGR block inconclusive and SARS PLpro yeast-2 inactive.
`CCc1ccc(NC(=O)CSc2nnc3[nH]c(=O)cc(-c4ccccc4)n23)cc1` gave Sm TGR block inactive.
CC(CC(=O)Nc1ccc(F)c([N+](=O)[O-])c1)c1ccccc1 (centres undefined) was read as SARS PLpro yeast-1 inconclusive, Sm TGR block inactive and SARS PLpro yeast-2 inactive.
Cc1[nH]n(-c2cccc3ccccc23)c(=O)c1/C=N/NC(=O)c1cccc([N+](=O)[O-])c1 was read as SARS PLpro yeast-1 inconclusive, Sm TGR block inactive and SARS PLpro yeast-2 active.
COc1ccc(C2C=C(c3ccc(Cl)cc3)Nc3nc(-c4ccc(Cl)cc4)nn32)cc1 (centres undefined) was read as Sm TGR block inactive.
Screening COc1ccc(-c2ccc3c(N)c(C(=O)NCc4ccc(Cl)cc4)sc3n2)cc1 returned Sm TGR block inactive.
For Cc1occc1C(=O)Nc1cccc(C(=O)O)c1 the results were SARS PLpro yeast-1 inactive and Sm TGR block inactive.
Cc1nc2ncnn2c(C)c1CCC(=O)N1CCN(c2ccccc2)CC1 was read as Sm TGR block inactive.
`COc1ccccc1CNC(=S)NCCc1ccccc1` gave SARS PLpro yeast-1 inconclusive, Sm TGR block inactive and SARS PLpro yeast-2 inconclusive.
For Clc1ccc(-c2cc3ncc4c(n3n2)-c2ccccc2OC4)cc1 the results were Sm TGR block inactive.
`CCCCCC(=O)Nc1ccc(Cc2ccncc2)cc1` gave SARS PLpro yeast-1 13µM, Sm TGR block inactive and SARS PLpro yeast-2 inactive.
Screening O=C(OCc1ccccc1)c1ccc2c(c1)-c1ccccc1C2=O returned SARS PLpro yeast-1 15.8µM, Sm TGR block inactive and SARS PLpro yeast-2 inactive.
For CCOc1ccc(-c2nnc3ccc(SCC(=O)Nc4nc5ccccc5s4)nn23)cc1 the results were SARS PLpro yeast-1 inconclusive, Sm TGR block inactive and SARS PLpro yeast-2 inactive.
`O=C(N/N=C/C1CC=CCC1)c1ccc(Cl)cc1O` (centres undefined) gave SARS PLpro yeast-1 11µM, Sm TGR block inactive and SARS PLpro yeast-2 inactive.
CCOC(=O)c1c(C)[nH]c(C)c1S(=O)(=O)N1CCCC(C(=O)N2CCN(c3cccc(Cl)c3)CC2)C1 (centres undefined) was read as Sm TGR block inactive.
Cn1c(N)c(C(=O)COC(=O)CCc2c[nH]c3ccccc23)c(=O)n(C)c1=O was read as SARS PLpro yeast-1 3.55µM, Sm TGR block inactive and SARS PLpro yeast-2 inactive.
For Cc1ccc(-c2csc(/C(C#N)=C/c3ccccc3Cl)n2)cc1 the results were Sm TGR block inactive.
COC(=O)c1ccc(C(=O)OC)c(NC(=O)Oc2ccccc2)c1 was read as SARS PLpro yeast-1 inactive and Sm TGR block inactive.
O=C(CNC(=O)c1ccco1)OC(C(=O)c1ccccc1)c1ccccc1 (centres undefined) was read as SARS PLpro yeast-1 inconclusive, Sm TGR block inactive and SARS PLpro yeast-2 inactive.
For O=C(O)c1ccc(NCc2ccc3c(c2)OCO3)cc1 the results were SARS PLpro yeast-1 inconclusive, Sm TGR block inactive and SARS PLpro yeast-2 inactive.
Screening O=C(N/N=C/c1cc([N+](=O)[O-])cc([N+](=O)[O-])c1O)/C(=C\c1cccs1)NC(=O)c1ccccc1 returned SARS PLpro yeast-1 inconclusive, Sm TGR block inactive and SARS PLpro yeast-2 active.
O=C(CC(Nc1ccc(F)cc1)c1ccccc1)c1ccccc1 (centres undefined) was read as SARS PLpro yeast-1 3.2µM, Sm TGR block inactive and SARS PLpro yeast-2 inactive.
For COC(=O)c1sc(NC(=S)NC(=O)c2cccc(Br)c2)nc1C the results were SARS PLpro yeast-1 inconclusive, Sm TGR block inactive and SARS PLpro yeast-2 inconclusive.
For CCCCN(C(=O)c1ccc(-c2ccc(Cl)cc2)o1)c1c(N)n(CCCC)c(=O)[nH]c1=O the results were SARS PLpro yeast-1 inactive and Sm TGR block inactive.
For COC(=O)C1(S(=O)(=O)c2cc(Br)cc3c2N(C(C)=O)CC3)CC1 the results were SARS PLpro yeast-1 inconclusive, Sm TGR block inactive and SARS PLpro yeast-2 inactive.
CC12CCC(C(=O)N(CSC(=S)N/N=C\c3ccccc3Cl)C1=O)C2(C)C (centres undefined) was read as SARS PLpro yeast-1 inconclusive and Sm TGR block inactive.
For O=C(CSc1nc2c([nH]c3ccccc32)c(=O)n1-c1ccccc1)NCc1ccc(F)cc1 the results were Sm TGR block inactive.
Screening O=C(Nc1ccccc1)Nc1ccc(Cl)c(S(=O)(=O)N2CCOCC2)c1 returned SARS PLpro yeast-1 inactive and Sm TGR block inactive.
Screening Cc1cc(C)c2oc(-c3cc(NC(=O)Cc4ccccc4)ccc3Cl)nc2c1 returned Sm TGR block inactive.
Screening Cc1ccc(NC(=O)CC2SC(=O)N(c3ccccc3)C2=O)cc1 (centres undefined) returned SARS PLpro yeast-1 inactive and Sm TGR block inconclusive.
For COC(C(=O)Nc1ccc(F)cc1)c1ccccc1 (centres undefined) the results were SARS PLpro yeast-1 16µM, Sm TGR block inactive and SARS PLpro yeast-2 inactive.
For CN(CC(=O)Nc1c(Cl)cccc1Cl)C(=O)c1cc(S(=O)(=O)N(C)C)ccc1N1CCCC1 the results were SARS PLpro yeast-1 inconclusive, Sm TGR block inactive and SARS PLpro yeast-2 inactive.
For COc1ccc(CCNC(=O)Cn2nc(C)c3c(C)n(-c4ccc(C)cc4)nc3c2=O)c(OC)c1 the results were SARS PLpro yeast-1 inactive and Sm TGR block inactive.
For Cc1ccc(NC(=O)c2oc3ccc(S(=O)(=O)N(C)C4CCCCC4)cc3c2C)c(C)c1 the results were Sm TGR block inactive.
`Cc1cccc(NC(=O)Cn2cnc3c(oc4nc5c(cc43)COC(C)(C)C5)c2=O)c1` gave SARS PLpro yeast-1 13µM, Sm TGR block inactive and SARS PLpro yeast-2 inactive.
`NC(=O)COC(=O)c1ccc2c(c1)S(=O)(=O)c1ccccc1C2=O` gave SARS PLpro yeast-1 inactive and Sm TGR block inactive.
`COc1ccc(NC(=O)c2ncn(-c3ccccc3)n2)cc1Cl` gave Sm TGR block inactive.
For CCOc1ccc(-c2nonc2NC(=O)c2ccc(C)cc2)cc1OCC the results were Sm TGR block inactive.
